Test results reported in the supplement of paper PMC10849652.
About 7,900 targets were measured; listed, in parts, are those with a hit and a random draw of the rest. About 0.6% of all pairs of compound and target were hits.

What was measured:
Assay in all cases: log2 fold change, soluble protein after heating vs DMSO (PISA); higher = thermal stabilisation; K562 cells, 10 uM, 30 min; active = over 0.2 and 3.5 SD of the protein, either way, in both replicates (recomputed)
saracatinib = compound: CN1CCN(CCOc2cc(OC3CCOCC3)c3c(Nc4c(Cl)ccc5c4OCO5)ncnc3c2)CC1 [saracatinib]
Outline: (§1)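 Soluble protein was defined as the supernatant after 21,000xg for 90 min. It came from K562 cells at 2×10^6 cells/mL given 10 μM compound for 30 min, heated in aliquots for 3 min across 48°C-58°C, pooled, and extracted in PBS with 0.5% NP-40 at 4°C, and was quantified by TMTpro 16plex LC-MS/MS with equalised channel sums. Thermal stability against control samples, from duplicates, is reported as log2 fold change.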

sotrastaurin = compound: CN1CCN(c2nc(C3=C(c4c[nH]c5ccccc45)C(=O)NC3=O)c3ccccc3n2)CC1 [sotrastaurin]
Outline: as §1

alvocidib = compound: CN1CC[C@H](c2c(O)cc(O)c3c(=O)cc(-c4ccccc4Cl)oc23)[C@H](O)C1 [alvocidib]
Outline: as §1

Tubastatin A = compound: CN1CCc2c(c3ccccc3n2Cc2ccc(C(=O)NO)cc2)C1 [Tubastatin A]
Outline: as §1

[1] = compound: CNC(=O)C1=CC=CC=C1NC2=NC(=NC=C2Cl)NC3=C(C=C(C=C3)N4CCOCC4)OC
Outline: as §1

defactinib = compound: CNC(=O)c1ccc(Nc2ncc(C(F)(F)F)c(NCc3nccnc3N(C)S(C)(=O)=O)n2)cc1 [defactinib]
Outline: as §1

rucaparib = compound: CNCc1ccc(-c2[nH]c3cc(F)cc4c3c2CCNC4=O)cc1 [rucaparib]
Outline: as §1

[2] = compound: CNc1nc(-c2ccc3c(N)n[nH]c3c2)cc(N2C[C@@H](C(=O)NC3CCCCC3)CC[C@H]2C)n1
Outline: as §1

encorafenib = compound: COC(=O)N[C@@H](C)CNc1nccc(-c2cn(C(C)C)nc2-c2cc(Cl)cc(NS(C)(=O)=O)c2F)n1 [encorafenib]
Outline: as §1

[3] = compound: COC(=O)[C@H](CCSC)NC(=O)C1=C(C=C(C=C1)NC[C@H](CS)N)C2=CC=CC=C2
Outline: as §1

[4] = compound: COC1=CC=C(C=C1)CN2C=CC3=C2C=C(C=C3)C(=O)NO
Outline: as §1

filanesib = compound: CON(C)C(=O)N1N=C(c2cc(F)ccc2F)S[C@@]1(CCCN)c1ccccc1 [filanesib]
Outline: as §1

zotarolimus = compound: CO[C@H]1C[C@@H]2CC[C@@H](C)[C@@](O)(O2)C(=O)C(=O)N2CCCC[C@H]2C(=O)O[C@H]([C@H](C)C[C@@H]2CC[C@H](n3cnnn3)[C@H](OC)C2)CC(=O)[C@H](C)/C=C(\C)[C@@H](O)[C@@H](OC)C(=O)[C@H](C)C[C@H](C)/C=C/C=C/C=C/1C [zotarolimus]
Outline: as §1

idasanutlin = compound: COc1cc(C(=O)O)ccc1NC(=O)[C@@H]1N[C@@H](CC(C)(C)C)[C@](C#N)(c2ccc(Cl)cc2F)[C@H]1c1cccc(Cl)c1F [idasanutlin]
Outline: as §1

alisertib = compound: COc1cc(Nc2ncc3c(n2)-c2ccc(Cl)cc2C(c2c(F)cccc2OC)=NC3)ccc1C(=O)O [alisertib]
Outline: as §1

[5] = compound: COc1cc2nc(-c3cc(F)ccc3O)nc(N[C@@H]3CNC[C@H]3C(C)(C)O)c2cc1OC
Outline: as §1

gefitinib = compound: COc1cc2ncnc(Nc3ccc(F)c(Cl)c3)c2cc1OCCCN1CCOCC1 [gefitinib]
Outline: as §1

[6] = compound: COc1cccc2cc(-c3nc([C@H]4CC[C@H](C(=O)O)CC4)n4ncnc(N)c34)[nH]c12
Outline: as §1

lapatinib = compound: CS(=O)(=O)CCNCc1ccc(-c2ccc3ncnc(Nc4ccc(OCc5cccc(F)c5)c(Cl)c4)c3c2)o1 [lapatinib]
Outline: as §1

pictilisib = compound: CS(=O)(=O)N1CCN(Cc2cc3nc(-c4cccc5[nH]ncc45)nc(N4CCOCC4)c3s2)CC1 [pictilisib]
Outline: as §1

Measured: log2 fold change

VKORC1 (UniProt Q9BQB6)
Chain of UniProt Q9BQB6 (Q9BQB6 whole entry, looked up): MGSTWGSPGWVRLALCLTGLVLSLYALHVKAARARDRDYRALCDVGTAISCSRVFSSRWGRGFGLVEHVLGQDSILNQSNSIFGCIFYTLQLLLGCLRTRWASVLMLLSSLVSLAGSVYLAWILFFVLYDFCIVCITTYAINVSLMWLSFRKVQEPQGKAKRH
inactive: saracatinib 0.002 | sotrastaurin -0.086 | alvocidib 0.073 | Tubastatin A -0.052 | [1] 0.105 | defactinib -0.038 | rucaparib -0.059 | [2] 0.026 | encorafenib 0.057 | [3] -0.023 | [4] 0.079 | filanesib -0.077 | zotarolimus 0.022 | idasanutlin -0.089 | alisertib 0.016 | [5] -0.019 | gefitinib -0.05 | [6] -0.144 | lapatinib -0.06 | pictilisib -0.021

TMEM161A (UniProt Q9NX61)
Chain of UniProt Q9NX61 (Q9NX61 whole entry, looked up): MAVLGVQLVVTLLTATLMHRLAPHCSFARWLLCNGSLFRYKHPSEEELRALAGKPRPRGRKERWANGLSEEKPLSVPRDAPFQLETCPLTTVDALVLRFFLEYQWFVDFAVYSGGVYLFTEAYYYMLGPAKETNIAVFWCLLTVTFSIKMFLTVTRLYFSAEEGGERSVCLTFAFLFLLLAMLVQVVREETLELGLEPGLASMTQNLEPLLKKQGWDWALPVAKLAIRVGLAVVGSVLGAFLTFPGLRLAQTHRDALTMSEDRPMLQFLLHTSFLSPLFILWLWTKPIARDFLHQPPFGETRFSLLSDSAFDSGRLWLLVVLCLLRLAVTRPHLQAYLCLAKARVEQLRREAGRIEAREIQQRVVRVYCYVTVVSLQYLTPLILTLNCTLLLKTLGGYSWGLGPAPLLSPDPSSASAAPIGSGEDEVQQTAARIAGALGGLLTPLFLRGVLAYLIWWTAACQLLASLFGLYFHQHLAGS
inactive: saracatinib 0.011 | sotrastaurin 0.027 | alvocidib -0.027 | Tubastatin A 0.039 | [1] -0.108 | defactinib 0.03 | rucaparib -0.106 | [2] -0.029 | encorafenib 0.106 | [3] 0.058 | [4] -0.021 | filanesib -0.148 | zotarolimus -0.072 | idasanutlin -0.167 | alisertib 0.009 | [5] -0.033 | gefitinib -0.01 | [6] 0.051 | lapatinib 0.075 | pictilisib -0.106

TMEM87B (UniProt Q96K49)
Chain of UniProt Q96K49 (Q96K49 whole entry, looked up): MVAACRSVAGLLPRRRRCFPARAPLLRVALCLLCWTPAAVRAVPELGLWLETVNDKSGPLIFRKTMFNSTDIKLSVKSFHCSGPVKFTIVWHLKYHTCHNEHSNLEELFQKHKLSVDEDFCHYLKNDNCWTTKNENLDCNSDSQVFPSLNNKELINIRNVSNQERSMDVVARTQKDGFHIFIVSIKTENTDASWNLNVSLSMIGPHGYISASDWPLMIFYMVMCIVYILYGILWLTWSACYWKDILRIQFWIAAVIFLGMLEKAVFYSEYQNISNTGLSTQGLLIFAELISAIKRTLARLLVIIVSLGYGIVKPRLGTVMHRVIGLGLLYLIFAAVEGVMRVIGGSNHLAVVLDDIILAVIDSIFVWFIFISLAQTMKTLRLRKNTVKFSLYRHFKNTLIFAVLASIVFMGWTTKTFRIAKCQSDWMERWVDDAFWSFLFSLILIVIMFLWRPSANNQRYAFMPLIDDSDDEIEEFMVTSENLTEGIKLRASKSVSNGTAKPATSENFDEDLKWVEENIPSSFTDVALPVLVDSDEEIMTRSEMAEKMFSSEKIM
inactive: saracatinib -0.072 | sotrastaurin 0.013 | alvocidib -0.046 | Tubastatin A -0.099 | [1] -0.019 | defactinib 0.044 | rucaparib -0.016 | [2] -0.123 | encorafenib 0.03 | [3] 0.149 | [4] -0.064 | filanesib -0.046 | zotarolimus -0.108 | idasanutlin -0.05 | alisertib -0.133 | [5] -0.002 | gefitinib 0.063 | [6] 0.036 | lapatinib 0.026 | pictilisib 0.055

USP3 (UniProt Q9Y6I4)
Chain of UniProt Q9Y6I4 (Q9Y6I4 whole entry, looked up): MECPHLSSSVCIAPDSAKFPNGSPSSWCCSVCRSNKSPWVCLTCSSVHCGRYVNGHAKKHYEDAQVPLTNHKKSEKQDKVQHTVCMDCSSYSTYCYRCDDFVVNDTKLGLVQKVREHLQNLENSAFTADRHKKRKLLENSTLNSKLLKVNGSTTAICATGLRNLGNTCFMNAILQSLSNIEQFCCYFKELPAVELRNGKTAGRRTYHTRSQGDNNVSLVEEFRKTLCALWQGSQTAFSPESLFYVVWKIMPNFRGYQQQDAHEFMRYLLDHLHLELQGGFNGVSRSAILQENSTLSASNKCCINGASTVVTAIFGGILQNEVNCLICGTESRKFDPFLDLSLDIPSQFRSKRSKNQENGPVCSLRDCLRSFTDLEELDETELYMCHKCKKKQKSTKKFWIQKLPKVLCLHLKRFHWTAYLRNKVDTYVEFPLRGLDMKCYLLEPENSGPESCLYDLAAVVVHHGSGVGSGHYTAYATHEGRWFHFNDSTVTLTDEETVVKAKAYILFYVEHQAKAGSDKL
inactive: saracatinib 0.16 | sotrastaurin 0.074 | alvocidib -0.288 | Tubastatin A -0.181 | [1] -0.118 | defactinib -0.205 | rucaparib 0.042 | [2] 0.155 | encorafenib -0.008 | [3] -0.092 | [4] 0.131 | filanesib -0.246 | zotarolimus 0.009 | idasanutlin -0.039 | alisertib 0.085 | [5] -0.201 | gefitinib -0.007 | [6] -0.014 | lapatinib 0.053 | pictilisib 0.027

WASHC3 (UniProt Q9Y3C0)
Chain of UniProt Q9Y3C0 (Q9Y3C0 whole entry, looked up): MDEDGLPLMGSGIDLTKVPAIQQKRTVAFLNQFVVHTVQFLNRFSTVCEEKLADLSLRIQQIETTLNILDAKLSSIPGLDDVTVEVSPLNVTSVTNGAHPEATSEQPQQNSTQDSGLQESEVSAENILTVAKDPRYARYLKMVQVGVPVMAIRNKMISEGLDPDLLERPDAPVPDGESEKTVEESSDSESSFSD
inactive: saracatinib 0.055 | sotrastaurin 0.026 | alvocidib 0.077 | Tubastatin A 0.054 | [1] 0.004 | defactinib -0.02 | rucaparib -0.022 | [2] -0.02 | encorafenib -0.005 | [3] 0.008 | [4] 0.108 | filanesib -0.061 | zotarolimus 0.001 | idasanutlin 0.068 | alisertib 0.077 | [5] 0.002 | gefitinib -0.014 | [6] 0.042 | lapatinib -0.029 | pictilisib 0.05

TNNC2 (UniProt P02585)
Chain of UniProt P02585 (P02585 whole entry, looked up): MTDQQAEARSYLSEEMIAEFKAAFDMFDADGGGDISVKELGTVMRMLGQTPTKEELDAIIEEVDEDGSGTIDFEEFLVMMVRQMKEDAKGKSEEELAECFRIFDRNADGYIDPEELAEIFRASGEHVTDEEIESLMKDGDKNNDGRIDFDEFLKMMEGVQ
inactive: saracatinib 0.007 | sotrastaurin 0.095 | alvocidib -0.009 | Tubastatin A -0.139 | [1] -0.035 | defactinib 0.012 | rucaparib -0.025 | [2] -0.056 | encorafenib -0.049 | [3] 0.037 | [4] -0.037 | filanesib 0.038 | zotarolimus -0.006 | idasanutlin 0.007 | alisertib -0.172 | [5] 0.014 | gefitinib 0.008 | [6] 0.045 | lapatinib -0.027 | pictilisib 0.025

USP14 (UniProt P54578)
Chain of UniProt P54578 (P54578 whole entry, looked up): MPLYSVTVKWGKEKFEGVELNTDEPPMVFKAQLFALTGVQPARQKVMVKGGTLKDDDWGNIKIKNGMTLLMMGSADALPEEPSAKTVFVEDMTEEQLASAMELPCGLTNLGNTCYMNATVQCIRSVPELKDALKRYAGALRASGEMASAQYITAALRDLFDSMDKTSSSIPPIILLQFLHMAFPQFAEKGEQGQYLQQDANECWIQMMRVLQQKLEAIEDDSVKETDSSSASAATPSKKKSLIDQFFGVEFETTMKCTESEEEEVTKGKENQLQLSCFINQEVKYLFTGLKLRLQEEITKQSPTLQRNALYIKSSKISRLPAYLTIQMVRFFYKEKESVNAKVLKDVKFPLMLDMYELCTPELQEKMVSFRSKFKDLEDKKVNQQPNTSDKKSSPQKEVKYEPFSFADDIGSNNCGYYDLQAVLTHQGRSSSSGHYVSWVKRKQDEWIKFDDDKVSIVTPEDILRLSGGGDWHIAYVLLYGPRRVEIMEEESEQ
inactive: saracatinib -0.007 | sotrastaurin -0.013 | alvocidib -0.047 | Tubastatin A 0.033 | [1] 0.012 | defactinib -0.064 | rucaparib -0.025 | [2] -0.01 | encorafenib 0.044 | [3] -0.021 | [4] 0.023 | filanesib -0.035 | zotarolimus 0.04 | idasanutlin -0.051 | alisertib -0.057 | [5] -0.008 | gefitinib 0.007 | [6] -0.043 | lapatinib 0.031 | pictilisib 0.026

TMEM208 (UniProt Q9BTX3)
Chain of UniProt Q9BTX3 (Q9BTX3 whole entry, looked up): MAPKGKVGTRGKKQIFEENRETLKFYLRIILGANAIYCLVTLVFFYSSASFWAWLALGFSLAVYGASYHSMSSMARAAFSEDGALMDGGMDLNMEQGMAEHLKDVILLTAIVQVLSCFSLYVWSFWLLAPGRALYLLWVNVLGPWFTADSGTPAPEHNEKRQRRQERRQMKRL
inactive: saracatinib -0.047 | sotrastaurin -0.02 | alvocidib -0.039 | Tubastatin A 0.003 | [1] -0.142 | defactinib -0.023 | rucaparib -0.045 | [2] -0.099 | encorafenib 0.145 | [3] -0.164 | [4] -0.131 | filanesib -0.254 | zotarolimus -0.111 | idasanutlin -0.137 | alisertib 0.109 | [5] 0.019 | gefitinib -0.055 | [6] -0.146 | lapatinib -0.151 | pictilisib -0.17
